Hit rate of the full screen: of about 360,000 compounds, about 2,300 (0.64%) were called active. For the sample, actives were picked, then their nearest neighbours and some compounds at random. Values without a mark were called inactive. Rule as the data show it: active = inhibition mostly above about 40% (no sharp cut-off); inactive = mostly below about 27%.
target: Sentrin-specific protease 8 (Homo sapiens) (UniProt Q96LD8); assay: blockers of SENP8 deneddylase activity – biochemical, fluorescence, Nedd8 protein substrate, uHTS, primary screen (AID 602440); conditions: recombinant SENP8, Nedd8 substrate fluorescence; at 20 µM; hits give high values
Sequence (Q96LD8 whole entry, looked up): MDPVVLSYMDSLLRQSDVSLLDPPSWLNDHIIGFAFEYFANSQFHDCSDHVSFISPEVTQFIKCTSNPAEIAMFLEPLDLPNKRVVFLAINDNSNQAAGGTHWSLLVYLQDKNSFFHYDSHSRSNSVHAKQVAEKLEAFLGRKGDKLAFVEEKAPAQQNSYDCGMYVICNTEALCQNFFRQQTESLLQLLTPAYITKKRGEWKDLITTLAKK

In order of falling inhibition:
1. O=C(OCC(=O)c1cccs1)c1ccc([N+](=O)[O-])o1  29.2%
2. O=C(Cn1cc(-c2nnnn2-c2ccc(Cl)cc2)c(=O)c2ccccc21)c1ccccc1  26.2%
3. CC1(C)CC(=O)C(N=Nc2c(F)cccc2F)=C(O)C1  24.6%
4. CN(C(=O)CN1C(=O)/C(=C/c2ccc(Cl)cc2)SC1=S)C1CCS(=O)(=O)C1 (stereo not given)  23.9%
5. CCc1nnc(NC(=O)CSc2nc3ccccc3c(=O)n2CCCOC)s1  23.2%
6. Cn1c2c(c(=O)n(C)c1=O)C(c1cccc([N+](=O)[O-])c1)Nc1ccccc1O2 (stereo not given)  22.9%
7. CCc1ccccc1NC(=O)c1ccc2c(c1)CCN2S(C)(=O)=O  22.2%
8. CC1(C)C2CCC1(C)C(OC(=O)CCn1ccnc1)C2 (stereo not given)  22.1%
9. C=C(C)Cn1c(C)cc(C)c(S(=O)(=O)c2ccccc2C)c1=O  20.8%
10. COc1ccc(/C=C2/C(=O)OCc3cc(OC)c(OC)cc32)c(OC)c1  20.7%
11. COc1cc2[nH]c(=S)n(Cc3ccc(C)o3)c(=O)c2cc1OC  20%
12. CCOc1cc(/C=N/NC(=O)c2ccncc2)cc(Br)c1O  19.2%
13. Nc1ncnc2c1ncn2[C@@H]1O[C@H](C(=O)N2CCCN(Cc3ccccc3F)CC2)[C@@H](O)[C@H]1O  18.2%
14. CC[n+]1cc(C)ccc1/C=C/c1ccc(N(C)C)cc1  18.1%
15. O=C(NCCN1CCOCC1)C1CCN(S(=O)(=O)c2ccccc2)CC1  18%
16. CN1C2CCC1CC(NC(=O)c1ccc([N+](=O)[O-])cc1)C2 (stereo not given)  17.8%
17. CCOC(=O)c1ccc2c(c1)nc(C)n2CC  17.4%
18. Nc1c(C(=O)c2cccs2)sc2nsc(SCCN3CCCCC3)c12  16.8%
19. CC(=O)NNc1cc(=O)c2c(=O)n(C)c(=O)n(C)c2[nH]1  15.9%
20. O=C(CCNC(=O)c1ccc([N+](=O)[O-])cc1)NC1CCCCC1  15.8%
21. NCCCCC(C(=O)O)N(C(=O)OCc1ccccc1)C(=O)OCc1ccccc1 (stereo not given)  15.2%
22. O=C(CN1CCN(c2cccc(Cl)c2)CC1)Nc1ccc(S(=O)(=O)N2CCOCC2)cc1  15%
23. Cc1ccc(NC(=S)N(CCCN2CCCC2)Cc2cccn2Cc2ccc(Cl)cc2)cc1  14.9%
24. CCC1CCCCN1C(=O)Nc1cccc(NC(=O)N2CCCCC2CC)c1 (stereo not given)  13%
25. CCc1ccccc1NC(=O)NCCN1CCCCC1  12.7%
26. Cn1c(N)c(C(=O)COC(=O)C23CC4CC(CC(C4)C2)C3)c(=O)n(C)c1=O  12%
27. Cc1nc2ccccc2n1C(=O)N1CCOCC1  11.5%
28. C/C=C/C=C/C(=O)O  11.5%
29. O=C(NC(=S)N1CCc2ccccc21)c1ccco1  11.3%
30. Cc1cc(C)cc(N(CC(=O)NC2CCCC2)C(=O)CCC(=O)Nc2nccs2)c1  10.9%
31. CN(CC(=O)NNC(=O)CNC(=O)c1ccccc1Cl)S(=O)(=O)c1ccc(Cl)cc1  10.1%
32. O=C(COC(=O)c1ccc(Br)o1)NC12CC3CC(CC(C3)C1)C2  10%
33. OC(c1ccccc1)C(CN1CCOCC1)c1ccccc1 (stereo not given)  9.9%
34. COc1ccc(C(=O)CCc2ccccc2O)c(OC)c1  9.3%
35. COCCNC(=S)N1CCC(NC(=O)C23CC4CC(CC(C4)C2)C3)CC1  8.9%
36. O=C(CN(C(=O)c1csnn1)c1cccc(F)c1)NCc1ccc(F)cc1  8.3%
37. Cc1ccc(C(=O)OC2CCCN(C)C2)cc1 (stereo not given)  8.1%
38. O=S(=O)(c1ccc(-c2ccccc2)cc1)N1CCCC1  7.9%
39. CC(CCn1cccn1)NC(=O)CCc1nnc(CCc2ccccc2)o1 (stereo not given)  7.6%
40. Cc1cc(NC(=O)COC(=O)COc2ccc(Cl)cc2C)c([N+](=O)[O-])cc1C  7.4%
41. Cc1c(C(=O)N(Cc2ccccc2)Cc2cccnc2)cnn1-c1ccc(F)cc1  7.4%
42. COc1ccc(C2=NOC(C(=O)NCc3ccco3)C2)cc1OC (stereo not given)  7.1%
43. O=C1CCCC(O)=C1N=Nc1ccc2ncsc2c1  7.1%
44. CCN(CC)CCOC(=O)c1ccc(NC(=O)CNC(=O)c2ccccc2)cc1  7%
45. O=C(CSc1nnnn1C1CCCC1)Nc1ccc2c(c1)OCCO2  7%
46. Cc1ccc(S(=O)(=O)N2CCN(S(=O)(=O)N3CCOCC3)CC2)cc1  6.5%
47. COc1ccc(CN2CN(C(C)C)CSC2=S)cc1  6.1%
48. O=C(NNc1nc(N2CCCC2)nc(N2CCCC2)n1)c1ccccc1  5.2%
49. CCN(CC)C(=O)CC1(c2ccccc2OC)CCOC(C(C)C)C1 (stereo not given)  4%
50. Cc1cc(O)c(NC(=O)c2ccc(C)c([N+](=O)[O-])c2)cc1C  3.9%
51. CC(C(=O)Nc1ccccc1-c1ccccc1)N1CCOCC1 (stereo not given)  3.7%
52. COC(=O)C1=C(C)NC(=S)NC1c1ccc(OCC(=O)N2CC(C)OC(C)C2)c(OC)c1 (stereo not given)  3.3%
53. CCN(CC(=O)NC(C)C)C(=O)c1cc(S(=O)(=O)N2CCCCC2)ccc1N1CCCCC1  2.8%
54. CCCc1c(-c2ccccc2F)ncn1Cc1ccccc1OC  2.7%
55. CCCCn1c(N)c(N(CC(C)C)C(=O)c2ccc(-n3c(C)ccc3C)cc2)c(=O)[nH]c1=O  1.8%
56. O=C(C[C@H]1C(=O)N(c2ccc(F)c(F)c2)C[C@@H]1Cc1ccccc1)Nc1ccccc1  1.6%
57. COC(=O)CN1C(=O)C(C)(C)Oc2ccc(C(=O)Nc3cccc(OC)c3)cc21  1.3%
58. Cc1nc2ccccc2n1CC(O)c1ccccc1 (stereo not given)  0.7%
59. C=CCOc1ccc(C(=O)Nc2ccccc2C(=O)N2CCCC2)cc1  0.4%
60. CCOc1ccc(NC(=O)CCNC(=O)c2ccc(Br)cc2)cc1  0.3%
61. O=[N+]([O-])c1ccc(COc2ccccc2CN2CCOCC2)cc1  -0.2%
62. COc1ccc(C(=O)N(CCN2CCOCC2)CC(=O)NC2CCCC2)cc1OC  -1.7%
63. CCOC(=O)C1CCCCN1Cc1ccc(OC)c(OC)c1OC (stereo not given)  -4.4%
64. Cc1ccc(C2=Nc3c(ccc4ccccc34)C(c3ccncc3)=NN2)cc1  -6.5%
65. Cn1c(C(=O)O)ccc1S(=O)(=O)N(Cc1ccccc1)Cc1ccccc1  -7%
66. O=C(N/N=C/c1ccc(Br)o1)c1cncc(Br)c1  -18.2%
67. O=C(COC(=O)c1ccc2ncsc2c1)Nc1ccc(Cl)cc1  -18.6%
68. CCOCCCn1c(SCC(=O)Nc2cc(OC)ccc2OC)nc2ccccc2c1=O  -19.4%
69. CCC(C)(C)NC(=O)C(c1ccc(O)cc1)N(Cc1ccco1)C(=O)CCC(=O)Nc1ccccn1 (stereo not given)  -20.6%
70. c1ccc(-c2c[nH]c(-c3ccccc3)c2)cc1  -22%
71. COc1ccc(-c2c(NC(=O)c3ccco3)oc3ccc(Cl)cc3c2=O)cc1  -71.5%
72. Cc1ccc(-c2nn(-c3ccccc3)cc2/C=C/C(=O)Nc2cccc(S(N)(=O)=O)c2)cc1  -81.3%
73. COc1cccc(-c2nn(-c3ccccc3)cc2/C=C(\C#N)C(=O)NCCCn2ccnc2)c1  -266%
74. CC(C)(C)NC(=O)C(CCc1ccccc1)n1c(=O)c(-c2ccccc2)nc2ccccc21 (stereo not given)  -332%
75. COc1ccc2c(c1)C(C)=CC(C)(C)N2C(=O)Nc1ccccc1  -486%

`CCOCCCn1c(NN)nc2ccccc2c1=O` was tested, and the inhibition was 34% (active).
`Cc1oc2c(c1C(=O)N1CCOCC1)C(=O)c1ccccc1C2=O` was tested, and the inhibition was 61.3% (active).
With `CC1(C)C2CCC1(C)C(OC(=O)c1ccc(O)cc1)C2` (stereo not given) the inhibition was 40.5% (active).
For `CCN(CC)C(=O)CCC(=O)Nc1ccc(C(=O)OC)cc1`, the inhibition was 51.9% (active).
In the case of `CN1CCc2ccccc2C1Cc1ccccc1NC(=O)c1sc2ccccc2c1Cl` (stereo not given), the inhibition is reported as 53.8% (active).
In the case of `COc1ccc(/C=C2/C(=O)N(c3ccccc3)N=C2C)c(OC)c1`, the inhibition is reported as 53.8% (active).
For `CN(C)c1ccc(/C=C2\NC(=S)N(Cc3ccccc3)C2=O)cc1`, the inhibition was 46.7% (active).
In the case of `CC1(C)CC(=O)C(N=Nc2ccc(S(=O)(=O)N3CCCCCC3)cc2)=C(O)C1`, the inhibition is reported as 41% (active).
In the case of `O=C1CCCC(O)=C1N=Nc1ccc(S(=O)(=O)N2CCOCC2)cc1`, the inhibition is reported as 43.2% (active).
In the case of `Clc1ccc(C2=CSC3=Nc4cccc5cccc(c45)N23)cc1`, the inhibition is reported as 70.7% (active).
With `O=C(COC(=O)c1ccc([N+](=O)[O-])o1)NC12CC3CC(CC(C3)C1)C2` the inhibition was 35.1% (active).
In the case of `Oc1ccc(C2Nc3cccc4cccc(c34)N2)cc1`, the inhibition is reported as 63.3% (active).
In the case of `C=CCOc1ccc(/C=C2\SC(=S)N(CCC(=O)O)C2=O)cc1`, the inhibition is reported as 40.8% (active).
`Oc1c(CN2CCOCC2)ccc(CN2CCOCC2)c1O` was tested, and the inhibition was 79% (active).
`CN(C)c1ccc(Nc2c3c4c(cccc4n(C)c2=O)C(=O)c2ccccc2-3)cc1` was tested, and the inhibition was 52.7% (active).
For `CCn1c(C)nc2c1C(=O)c1ccccc1C2=O`, the inhibition was 53.2% (active).
In the case of `O=C(Nc1cc2c3c(c1)C1CCCC1CN3CC1CCCC21)c1ccc([N+](=O)[O-])cc1` (stereo not given), the inhibition is reported as 40.6% (active).
In the case of `Cc1ccc(C(=O)N/N=C\c2cc(Br)c(Br)o2)cn1`, the inhibition is reported as 58.6% (active).
With `CN(C)S(=O)(=O)c1cccc(-c2nn(-c3ccccc3)cc2/C=C2\SC(=S)N(CC(=O)O)C2=O)c1` the inhibition was 44% (active).
`O=[N+]([O-])c1c(NCCO)cc(Sc2nc3ccccc3s2)c2nonc12` was tested, and the inhibition was 75.9% (active).

Reference: PubChem BioAssay AID602440 (Sanford-Burnham Center for Chemical Genomics, 2012)
